Holding throughout (type): functional
Test [1] deals with Solute carrier family 2, facilitated glucose transporter member 1 (Homo sapiens) (UniProt P11166). The test is described as follows: ST_JUDE_LEISH: Cytotoxicity at 2uM final concentration against transgenic Leishmania Mexicana promastigotes LmGLUT1 that are glucose transport deficient and complemented with the human glucose transporter GLUT1. Activity is measured by DNA content using SYBR green in vitro.

In test [2] the target is Hexose transporter 1 (Plasmodium falciparum) (UniProt O97467). The test is described as follows: ST_JUDE_LEISH: Cytotoxicity at 2uM final concentration against transgenic Leishmania Mexicana promastigotes LmPfHT that are glucose transport deficient and complemented with the Plasmodium falciparum hexose transporter. Activity is measured by DNA content using SYBR green in vitro.

Test [3] concerns the target Glucose transporter (Leishmania mexicana) (UniProt O61059). The test is described as follows: ST_JUDE_LEISH: Cytotoxicity at 2uM final concentration against transgenic Leishmania Mexicana promastigotes LmGT2 that are glucose transport deficient and complemented with the L. Mexicana glucose transporter 2. Activity is measured by DNA content using SYBR green in vitro.

A word on the inhibition: it is the relative decrease from the control value, in per cent.

Chain of Solute carrier family 2, facilitated glucose transporter member 1 (Homo sapiens) (P11166 whole entry): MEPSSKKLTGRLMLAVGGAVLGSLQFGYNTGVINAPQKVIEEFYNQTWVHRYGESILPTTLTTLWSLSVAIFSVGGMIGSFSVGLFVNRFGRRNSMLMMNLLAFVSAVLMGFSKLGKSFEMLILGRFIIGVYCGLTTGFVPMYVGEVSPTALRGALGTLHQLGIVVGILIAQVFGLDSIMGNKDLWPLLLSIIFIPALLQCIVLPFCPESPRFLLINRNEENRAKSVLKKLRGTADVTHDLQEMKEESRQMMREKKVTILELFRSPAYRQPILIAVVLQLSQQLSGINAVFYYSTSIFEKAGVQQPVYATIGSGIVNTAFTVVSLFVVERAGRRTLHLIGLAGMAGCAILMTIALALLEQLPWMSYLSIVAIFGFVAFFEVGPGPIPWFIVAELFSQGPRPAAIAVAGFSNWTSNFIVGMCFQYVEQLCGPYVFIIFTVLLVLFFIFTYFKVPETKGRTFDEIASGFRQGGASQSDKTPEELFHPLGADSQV

For the compound `Cc1cc(N2CCCC2)nc(Nc2ccc(NC(=O)C(C)(C)C)cc2)n1`, the values for the inhibition in test [1], in test [2] and in test [3] were 0.4%, 2.7% and -0.65%, respectively.
In the same order, the values of `Cc1cccn2c(=O)c3cc(C(=O)NCc4cccnc4)c(=N)n(CCc4ccccc4)c3nc12` are 3.35%, 4.08% and 1.6%.
`Cn1cnc2c(SCc3ccc(OCc4ccccc4)cc3)ncnc21`: the figures for the inhibition in test [1], in test [2] and in test [3] were 2.71%, 4.19% and 6.37%, respectively.
In the same order, the values of `CN1CCN(c2ccnc3ccc(NC(=O)Nc4ccc(-c5ccncc5)c5ccccc45)cc23)CC1` are 3.36%, 0.39% and 5.81%.
On the same counts, the results for `Cc1nnsc1C(=O)Nc1cccc(-c2csc(-c3nc4ccccc4[nH]3)c2)c1` are 2.53%, 3.19% and 1.45%.
On the same counts, the results for `COc1c(C2CCN(CCCCNC(=O)c3ccc(-c4ccc(C#N)cc4)nc3)CC2)ccc2c1CCCC2` are 1.52%, 2.03% and 0.52%.
Consider `Cc1ccc(Cc2c(N)nc3nc(N)nc(N)c3c2C)cc1`, for which the values for the inhibition in test [1], in test [2] and in test [3] were 4.96%, 8.67% and 6.55%, respectively.
On the same counts, the results for `NC(=O)c1ccccc1OCC(=O)Nc1ccc(-c2cccc(-c3nc4cc(C(F)(F)F)ccc4[nH]3)c2)cc1` are 2.52%, -0.46% and 3.74%.
On the same counts, the results for `CCNc1cc(C(=O)N[C@@H](Cc2ccccc2)[C@H](O)CNC2(CC(C)C)CC2)cc(N2CCCCS2(=O)=O)c1` are -1.54%, 4.02% and -0.34%.
With `N#Cc1ccc2c(c1)CN(C1CCC(NC(=O)c3cc(-c4ccc(Cl)cc4)cs3)CC1)CCC2` (stereo unspecified), the inhibition in test [1] came out at 3.29%; in test [2] it was 0.21%; in test [3], 1.7%.
Regarding `COc1ccc(-c2csc(NC(=O)CCC(=O)O)n2)cc1OC`, the inhibition in test [1] worked out at 0.77%; in test [2] it was 1.36%; in test [3] it was 3.83%.
On the same counts, the results for `Oc1ccccc1CNCC12CC3CC(CC(C3)C1)C2` are 3.18%, 2.08% and 2.13%.

The record behind these values is ChEMBL document CHEMBL3433997, “St. Jude Leishmania screening dataset” (2016).
